Measurements published in PubChem BioAssay (EPA / NIEHS).
Records with an inconclusive call do not appear. Activity calls are given as the source filed them. How the source made its calls: active means hit-call score of the fitted dose curve at least 0.9, where 1 is the maximum; inconclusive means response in the unintended direction; inactive means score below 0.9.

Each compound was assayed on frog Estrogen Receptor (ESR2), gene 100174814 (assay: ATG_frER2_XSP1: Attagene TRANS-FACTORIAL Multi-Species (XSP1) HepG2 Assay for frog Estrogen Receptor (ESR2) (AID 2283774)).
Experimental: ATG_XSP1_multi-species_TRANS is a cell-based, multiplexed assay created by modifying the existing Attagene TRANS-FACTORIAL system to include a panel of nuclear receptors from some or all the following species: human (Homo sapiens), mouse (Mus musculus), frog (Xenopus laevis), zebrafish (Danio rerio), chicken (Gallus gallus), and turtle (Chrysemys picta). The ECOTOX-FACTORIAL format uses HepG2, a human liver cell line, with measurements taken at 24 hours after chemical dosing in a 24-well plate. Xsp1 included 3 nM 6-alpha-fluorotestosterone to partially stimulate the androgen receptor.ATG_frER2_XSP1 is one of 29 assay components measured or calculated from the ATG_XSP1_multi-species_TRANS assay. It is designed to make measurements of mRNA induction, a form of inducible reporter, as detected with fluorescence intensity signals by Reverse transcription polymerase chain reaction (RT-PCR) and Capillary electrophoresis technology.The assay endpoint ATG_frER2_XSP1 was analyzed in the positive analysis fitting direction relative to DMSO as the negative control and baseline of activity. Using a type of inducible reporter, measures of mRNA for gain-of-signal activity can be used to understand the reporter gene at the transcription factor-level as they relate to the gene ER. Furthermore, this assay endpoint can be referred to as a primary readout, because this assay has produced multiple assay endpoints where this one serves a reporter gene function. To generalize the intended target to other relatable targets, this assay endpoint is annotated to the nuclear receptor intended target family, where the subfamily is steroidal.
Human liver HepG2 cells are transiently transfected with multiple reporter transcription units (MRTUs) in 6-well plates using FuGene 6 reagent (Roche; 3 ml FuGene/1 mg DNA). The MRTU constructs are regulated by a cis-regulating element (promoter). […] A major difference between the CIS and TRANS system is that in CIS activities of endogenous TFs are measured, whereas the TRANS assay evaluates changes in activities of exogenous, chimeric NR-Gal4 proteins. […] At the end of 24 hour incubation, total RNA was isolated using TriZol reagent (Invitrogen). The isolated RNA is then reverse-transcribed using oligo(dT) primer and Mo-MLV reverse transcriptase (Invitrogen) with DNAse I (Ambion) treatment for 30 min. The one-tenth of the produced cDNA was amplified by PCR using Taq DNA polymerase (Invitrogen) and two reporter sequence-specific primers. The PCR products were fluorescently labeled by primer extension with 6-arboxyfluorescein (6-FAM) 5'-labeled reporter sequence-specific primer (2 min at 95 C, 20 s at 68 C and 10 min at 72 C) and these products were digested with 5U of HpaI (New England Biolabs) for 2h at 37 C. The fragments were purified using Qiaquick PCR columns (Qiagen), analyzed on an ABI 3130xL genetic analyzer (Applied Biosystems) with peak positions identified by using a set of X-rhodamine (ROX)-labeled MapMarker1000 molecular weight standards (BioVentures). The raw capillary electrophoresis data was processed using Attagraph software (Attagene).
`CO/C=C(/C(=O)OC)c1ccccc1Oc1cc(Oc2ccccc2C#N)ncn1` was tested, and the outcome was “inactive”.
With `OC(c1ccc(Cl)cc1)(c1cncnc1)c1ccccc1Cl` (stereo not drawn) the AC50 was 4.32 µM (active).
With `CC(C)Oc1cc(-n2nc(C(C)(C)C)oc2=O)c(Cl)cc1Cl` the AC50 was 33.5 µM (active).
In the case of `COP(=S)(OC)Oc1nc(Cl)c(Cl)cc1Cl`, the AC50 was 61.6 µM (active).
For `CCCCC(CC)COC(=O)c1ccccc1C(=O)OCC(CC)CCCC` (stereo not drawn), the outcome was “inactive”.
With `CC(C)(C)c1ccc(CSc2cnn(C(C)(C)C)c(=O)c2Cl)cc1` the outcome was “inactive”.
`CCCC1COC(Cn2cncn2)(c2ccc(Cl)cc2Cl)O1` (stereo not drawn) was tested, and the AC50 was 27 µM (active).
For `CON(C)C(=O)Nc1ccc(Cl)c(Cl)c1`, the AC50 was 29.1 µM (active).
For `C#CCOS(=O)OC1CCCCC1Oc1ccc(C(C)(C)C)cc1` (stereo not drawn), the AC50 was 25.8 µM (active).
For `COc1ccc(C(c2ccc(OC)cc2)C(Cl)(Cl)Cl)cc1`, the AC50 was 1.09 µM (active).
For `CCCN(CCC)c1c([N+](=O)[O-])cc(S(N)(=O)=O)cc1[N+](=O)[O-]`, the AC50 was 11.2 µM (active).
`COC(=O)N(OC)c1ccccc1COc1ccn(-c2ccc(Cl)cc2)n1` was tested, and the outcome was “inactive”.
`C=CC1(C)OC(=O)N(c2cc(Cl)cc(Cl)c2)C1=O` (stereo not drawn) was tested, and the outcome was “inactive”.
